Bioassay records deposited in PubChem by National Center for Advancing Translational Sciences (NCATS).
The list is not random: actives were taken first. Their share in the collection is about 5.4%.
VACV Venus inh: vaccinia inhibition (Venus reporter); Vaccinia virus Venus reporter expression, fluorescence; Potency, µM (highest dose often 36.5 µM), actives largely listed as inhibitors; hit rate 0.46% among 330,000; calls by dose curve; tested in A549 cells; further: nearly all actives have a fitted effect of over 30% in size
VACV mCherry inh: inhibitors of vaccinia virus infection (mCherry reporter signal); Vaccinia virus mCherry reporter infection, fluorescence; Potency, µM (titrated, usually from 36.5 µM), hits mostly inhibitors; hit rate 0.63% among 310,000; calls by dose curve; tested in A549 cells; further: nearly all actives have a fitted effect of over 35% in size
Marburg entry inh: Marburg virus entry inhibition; Potency, µM (doses to about 37.8 µM), hits mostly inhibitors; AID 540276; Marburg virus pseudotyped entry inhibition, cell reporter; hit rate 1.8% among 300,000; calls by dose curve; tested in HEK293 cells
FMDV inh: blocks foot and mouth disease virus | FMDV antiviral cell-based qHTS | Potency, µM (doses to about 57.9 µM), actives largely listed as inhibitors | hit rate 1.2% among 410,000; calls by dose curve; tested in HEK293T cells; further: read-out not given here; nearly all actives have a fitted effect of over 45% in size
LASV entry inh: Lassa virus entry inhibition. Lassa virus pseudotype entry inhibition, cell reporter. Potency, µM (titrated, usually from 37.9 µM), usual class: inhibitors. hit rate 1.2% among 300,000. AID 540256; calls by dose curve; tested in HEK293 cells; further: nearly all actives have a fitted effect of over 50% in size
Sm TGR inh: inhibitors of Schistosoma mansoni thioredoxin glutathione reductase | Q962Y6 | purified TGR, DTNB reduction, TNB absorbance 405 nm | Potency, µM (highest dose often 114 µM), most hits filed as inhibitors | hit rate 3% among 360,000 | AID 485364; active means well fitted inhibition curve with a large enough effect; inconclusive means small, poorly fitted or top-dose-only effect; inactive means no such curve, though single readings can be large or run the other way; further: nearly all actives have a fitted effect of over 60% in size
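First, TGR (20 nM dispensed) and NADPH were mixed with compound. Second, a 15 min room-temperature incubation followed. Third, further NADPH and then DTNB were added to start the reaction. Finally, TNB absorbance was monitored kinetically.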
Hits are given with their value; n = inactive; u = inconclusive; x = no result given; ! = not confirmed by another sample; [ ] = remark or other dose.

SMILES | VACV Venus inh | VACV mCherry inh | Marburg entry inh | FMDV inh | LASV entry inh | Sm TGR inh
CCCCOc1ccc(OC(=O)c2sc3ncn(Cc4cccc(F)c4)c(=O)c3c2C)cc1 | n | n | x | n | n | n
COc1cccc(CN2CCC3(CCC(CNC(=O)c4ccco4)O3)CC2)c1OC (stereo unspecified) | n | n | x | n | x | x
COc1ccc2nc(NC(=O)c3cccs3)sc2c1 | n | n | 6.3µM | n | u | n
COc1cc2c(NC3CCN(C)CC3)nc(N3CCCN(C)CC3)nc2cc1OCCCCCN | u | n | x | x | x | x
S=C(c1cn(CCOc2ccccc2)c2ccccc12)N1CCCC1 | u | u | u | n | n | n
COc1ccccc1N1CCN(CC(=O)N2CCCC2)CC1 | n | n | n | n | n | n
O=C(NCCCc1nc2ccccc2n1Cc1ccccc1F)c1ccco1 | n | n | u | n | n | n
CC1CCN(CC(=O)N2CCCc3c2c(=O)oc2ccc(OCc4ccccc4)cc32)CC1 | n | n | 7.1µM | u | 0.63µM! | n
CNc1oc(-c2ccc(F)cc2)nc1S(=O)(=O)c1ccccc1 | n | u | n | n | n | n
FC(F)(F)c1cnc(NNC(=S)Nc2ccccc2Cl)c(Cl)c1 | u | u | u | 10µM | u | n
COc1ccccc1CCNc1ncnc2sc(C(=O)N3CCCCC3)c(C)c12 | n | n | x | n | x | x
N=c1ccn2c(n1)O[C@H]1[C@@H](CO)[C@H](O)O[C@H]12 | u | 0.45µM | x | n | x | n
COC(=O)c1cc(C(=O)OC)cc(N2C(=O)CC(NNC(=O)c3ccc(C)cc3)C2=O)c1 (stereo unspecified) | n | n | u | n | 0.79µM | n
O=C(NCCn1cc(SCc2cccc(F)c2)c2ccccc21)c1cccc(C(F)(F)F)c1 | u | u | u | u | n | n
CCCCN(C(C)=O)c1ccc2c(c1)C1CC2CCN1C(=O)OCc1ccccc1 (stereo unspecified) | u | u | x | 40µM | x | x
CC(=O)Nc1ccc(Nc2nc(-c3sc(C)nc3C)cs2)cc1 | n | n | n | 32µM | u | n
CN(C)Cc1ccccc1Sc1cccc2ccccc12 | n | u | 20.6µM | u | 14.6µM | n
S=C(Nc1ccccc1)Nc1ccc(Cl)cc1Cl | n | n | n | n | u | 25µM
CC(=O)N=c1nc(-c2ccccc2)n(-c2ccccc2)s1 | u | n | x | x | x | x
COc1cc(C2CC(=O)c3c([nH]c(C(=O)OC4CCCCC4)c3C)C2)cc(OC)c1OC (stereo unspecified) | u | n | x | 11µM | 6.3µM | n
Cc1cccc(NC(=O)c2cc(-c3ccco3)nc3ccccc23)n1 | n | n | n | n | n | 20µM
COc1cc(CC(=O)N2CCc3ccccc32)cc(OC)c1OC | n | u | n | u | n | n
CC1=C(C(=O)Nc2ccccc2)C(c2ccc[nH]2)n2ncnc2N1 (stereo unspecified) | n | n | x | n | n | 28µM
Cc1ccc2c(=O)c(C(=O)c3ccccc3)cn(CC(=O)NCc3ccccc3)c2n1 | n | n | x | n | n | n
CCCN(C(=O)COc1cc(=O)n(CC)c2ccccc12)c1ccc(C(C)C)cc1 | n | n | n | u | n | n
SMILES | VACV Venus inh | VACV mCherry inh | Marburg entry inh | FMDV inh | LASV entry inh | Sm TGR inh
CCCCOc1ccc(CNC(=O)CCCN2C(=O)CSc3c2c(C)nn3-c2ccccc2)cc1 | n | n | x | n | u | n
O=C(CSc1nc2ccsc2c(=O)n1Cc1ccc(F)cc1)NCc1ccc(Cl)cc1 | n | n | x | n | n | n
COc1ccc(NC(=O)CN(C)S(=O)(=O)c2ccc(C)cc2)c([N+](=O)[O-])c1 | n | n | n | n | n | n
CC1=C(c2ccc(C)cc2)S(=O)(=O)N(Cc2ccc(C(=O)Nc3ccc(C)c(F)c3)cc2)C1=O | n | n | x | u | u | n
Cc1cc2sc3ccc(C#CC4(O)CCCCC4)cc3c(=O)c2cc1C | n | u | x | 0.089µM | x | x
CC(OC(=O)c1ccco1)C(=O)Nc1nc(-c2ccccc2)cs1 (stereo unspecified) | n | n | 11.2µM | n | 10µM | x
CC(C)Cc1ccc(CN2CCCC(NC(=O)c3ccnn3C)C2)cc1 (stereo unspecified) | n | n | 10µM | u | u | n
C/C(=N\NC(=O)COc1ccccc1-c1ccccc1)c1ccccn1 | u | u | 3.98µM | u | 5.62µM | n
COCC(=O)N1c2nc(-c3ccco3)nn2C2(CCCCC2)[C@@H]2CCCC[C@@H]21 | n | n | n | n | n | n
O=[N+]([O-])c1cc(-c2nnc(Nc3ccc(O)cc3)c3ccccc23)ccc1N1CCOCC1 | n | u | u | 20µM | u | n
Cc1ccccc1C(=O)NC(=S)NCc1cccnc1 | n | n | n | n | n | n
O=C(/C=C/c1cccc([N+](=O)[O-])c1)N1CCN(S(=O)(=O)c2cccs2)CC1 | n | n | n | u | n | n
CCOC(=O)c1sc2nc(CSc3ccccc3)nc(N3CCC(C(N)=O)CC3)c2c1C | 10µM | 11µM | u | u | n | n
CC(=O)c1cc2c(cc1N/C(=N/S(=O)(=O)c1ccc(F)cc1)c1ccccc1)OCO2 | n | n | x | n | n | n
CCOC(=O)c1ccc(COC(=O)c2ccc3c(c2)-c2ccccc2C3=O)cc1 | n | n | n | n | u | n
CCC(C)(C)c1ccc(OCCCC[n+]2ccc(C)cc2)c(C(C)(C)CC)c1 | x | x | 21µM | u | u | n
Cc1csc(SCC(=O)c2c(N)n(CC(C)C)c(=O)n(C)c2=O)n1 | n | n | n | u | n | n
C[C@@H]1[C@H](c2ccccc2)OCCS(=O)(=O)N1Cc1ccccc1F | n | n | x | x | x | x
Cc1nn(C(C)C)c(C)c1CN1CCCC(C(=O)c2cccc(OC(C)C)c2)C1 (stereo unspecified) | n | n | 12.6µM | u | u | n
COc1cc(NC(=O)CSc2nc3nc(C)c(Cc4ccccc4)c(C)n3n2)cc(OC)c1OC | n | n | x | u | n | n
Cc1ccc(-n2nnnc2-c2ccco2)cc1 | n | n | n | n | n | n
Cc1ccccc1COc1ccc(/C(O)=C2\C(=O)C(=O)N(CCCn3ccnc3)[C@H]2c2ccco2)cc1 | x | x | n | x | x | x
c1ccc(CSc2nnc3c(n2)OC(c2ccco2)Nc2ccccc2-3)cc1 (stereo unspecified) | n | n | n | n | u | 11µM
COC(=O)Nc1nc2ccc(C(=O)c3ccccc3)cc2[nH]1 | n | n | x | n | x | x
O=C(NCC1CCCCN1)c1cc(OCC(F)(F)F)ccc1OCC(F)(F)F (stereo unspecified) | 10µM! | 35µM! | u | n | u | u
SMILES | VACV Venus inh | VACV mCherry inh | Marburg entry inh | FMDV inh | LASV entry inh | Sm TGR inh
COCCN1CCN(C(=O)c2cnn(-c3nccc(-c4ccccc4F)n3)c2-c2ccco2)CC1 | n | n | x | n | x | x
CC(C)(C)C(=O)NC(=S)NCCc1ccccc1 | n | n | u | n | n | 20µM
Cc1ccc2c(=O)cc(C(=O)Nc3c(C)n(C)n(-c4ccccc4)c3=O)oc2c1 | n | n | n | n | u | n
C=CCc1ccc(OCC(O)CO)c(OC)c1 (stereo unspecified) | n | n | n | n | n | n
CN(C)CCCNS(=O)(=O)c1ccc(NC2CCCCCC2)c([N+](=O)[O-])c1 | n | 8.9µM | u | n | n | n
CCOc1ccc(NC(=O)N2CCN(S(=O)(=O)c3ccc4c(ccn4C)c3)CC2)cc1 | n | n | x | n | n | n
O=C1/C(=C/c2ccco2)SC(=S)N1c1cccnc1 | n | u | u | n | u | 14µM
